“And” between values parts separate entries of the source, which are not always exact repeats. Equal entries are not always repeated. Results filed as inconclusive are left out. Where a structure was tested more than once in an assay, its records may differ in their call. The source made the active and inactive calls. Unless noted, the call rests on the fitted dose curve; in most records, active means well fitted curve in the direction sought with a large enough effect in the repeat runs; inconclusive means weak or mixed curves; inactive means no such curve, though single readings can be large; an effect the other way counts as inactive or inconclusive.

The record followed here is PubChem BioAssay (Tox21).

Assay [1] in a line: qHTS assay to identify small molecule phospholipidosis (PLD) inducers (AID 1259344; active means well fitted curve in the direction sought with a large enough effect; an effect the other way counts as inactive or inconclusive). The following applies: HepG2 phospholipidosis, LipidTOX Red imaging, 24 h; series mostly up to 38.3 µM. A digest of the protocol:
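After 4 h attachment on collagen I, HepG2 cells were dosed with compound alongside LipidTOX Red, kept 24 h at 37 C, fixed, and imaged for lamellar phospholipid pits.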
Background: In qHTS, concentration-response curves come from the screen itself.

Assay [2] can be described thus: qHTS assay to identify small molecule HDAC inhibitors (AID 1259364).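 Further: wild-type HCT-116 cells with endogenous class I/II HDAC activity; top concentration of the series differs between compounds; nearly all actives have a fitted effect of over 45% in size.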 The conditions noted are these: HCT-116 HDAC-Glo I/II luminescence, 2 h; series mostly up to 92.4 µM. The essentials:
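After a 2 hr compound incubation (37C, 5% CO2), HCT-116 cells seeded at 1,500/well the day before received HDAC-Glo reagent; signal read as luminescence after 30 min at room temperature.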

Assay [3] in a line: qHTS assay to identify small molecule HDAC inhibitors - cell viability counter screen (AID 1259365). Further: nearly all actives have a fitted effect of over 50% in size. The conditions noted are these: HCT-116 viability, CellTiter-Glo ATP luminescence, 2 h; series mostly up to 92.4 µM. A digest of the protocol: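 HCT-116 wild-type, overnight attachment; 2hr drug exposure, 37C; CellTiter-Glo luminescent ATP readout after 30min RT.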
The nature of assay [4]: qHTS assay to identify small molecule agonists of the sonic hedgehog signaling (Shh) pathway - cell viability counter screen (AID 1259366). Further: nearly all actives have a fitted effect of over 50% in size. The conditions noted are these: NIH/3T3 Gli1-Luc viability, CellTiter-Fluor, 24 h; series mostly up to 92.4 µM. A digest of the protocol:
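Compounds in DMSO were pin-transferred onto 3T3 Gli1-Luc cells that had settled 4hr; plates then stood 24hr at 37C and 5% CO2. One hour before the end, CellTiter-Fluor was added and fluorescence recorded.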

The nature of assay [5]: qHTS assay to identify small molecule antagonists of the sonic hedgehog signaling (Shh) pathway - cell viability counter screen (AID 1259367). Further: nearly all actives have a fitted effect of over 55% in size. Further: potency means the concentration at half of the fitted maximal effect. The following applies: NIH/3T3 Gli1-Luc viability, CellTiter-Fluor, 24 h; series mostly up to 92.4 µM. A digest of the protocol: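 Conditioned medium drove Shh signaling in 3T3 Gli1-Luc cells exposed to compounds at 37C and 5% CO2. Viability was determined from CellTiter-Fluor fluorescence, with reagent incubated 1 hr after 23 hr of treatment.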

The nature of assay [6]: qHTS assay to identify small molecule agonists of the sonic hedgehog signaling (Shh) pathway (AID 1259368; calls by dose curve;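 further: NIH/3T3-derived 3T3Gli1-Luc cells carrying a stable Gli1-driven firefly luciferase reporter; nearly all actives have a fitted effect of over 15% in size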). The following applies: NIH/3T3 Gli1-Luc reporter, luciferase, 24 h; series mostly up to 92.4 µM. The essentials: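 Stable NIH/3T3 Gli1-Luc reporter clone; 24 hr cpd exposure after a 4 hr settling period; luminescence endpoint.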
Assay [7] can be described thus: qHTS assay to identify small molecule antagonists of the sonic hedgehog signaling (Shh) pathway (AID 1259369; calls by dose curve; further: nearly all actives have a fitted effect of over 45% in size; further: potency means the concentration at half of the fitted maximal effect). The following applies: NIH/3T3 Gli1-Luc reporter, Shh antagonist, luminescence 24 h; series mostly up to 92.4 µM. The essentials:
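Gli1 transcriptional reporter (firefly Luc) in NIH/3T3 background, conditioned-medium activated. 24hr exposure, luminescence endpoint.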

Assay [8] has as its target Estrogen receptor beta (Homo sapiens) (UniProt Q92731). Description: qHTS assay to identify small molecule agonists of the estrogen receptor beta (ER-beta) signaling pathway (AID 1259377; active means well fitted activation curve with a large enough effect in the signal ratio in the repeat runs, not every such curve was filed as active; the % refers to the signal ratio). The conditions noted are these: ER-beta-UAS-bla HEK293T, beta-lactamase FRET ratio, 16 h; series mostly up to 92.4 µM. A digest of the protocol:
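qHTS in ER-beta-UAS-bla HEK293T cells: 6 hr settling, then 16 hr compound at 37C, then LiveBLAzer substrate 2 h at RT before fluorescence reading.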

A short description of assay [9]: qHTS assay to identify small molecule agonists of the estrogen receptor beta (ER-beta) signaling pathway - cell viability counter screen (AID 1259380). Further: nearly all actives have a fitted effect of over 30% in size. The following applies: ER-beta-bla HEK293T viability, CellTiter-Glo luminescence, 16 h; series mostly up to 92.4 µM. The essentials:
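In this qHTS counter screen, HEK293T cells carrying an ER-beta/UAS beta-lactamase reporter, grown in 2% charcoal-stripped FBS, received compound for 16 hr; ATP-based CellTiter-Glo luminescence was then read after 30 min at room temperature.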

A short description of assay [10]: qHTS assay to identify small molecule antagonists of the estrogen receptor beta (ER-beta) signaling pathway - cell viability counter screen (AID 1259382). Further: nearly all actives have a fitted effect of over 55% in size. The conditions noted are these: ER-beta-UAS-bla HEK293T viability, CellTiter-Glo luminescence, 16 h; series mostly up to 92.4 µM. The essentials:
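HEK293T ER-beta-UAS-bla, 2% charcoal-stripped FBS; compounds + 1nM E2 16 hr 37C; CellTiter-Glo luminescence, 30 min RT.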

Assay [11] is described as follows: qHTS assay to identify small molecule agonists or antagonists of the thyroid stimulating hormone receptor (TSHR) signaling pathway - wild type cell line counter screen (AID 1259384; calls by dose curve). The conditions noted are these: HEK293 wild type, cAMP HTRF counter-screen; series mostly up to 92.4 µM. A digest of the protocol: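 Wild-type HEK293 cells were plated 18 h at 37 C/5% CO2, pin-dosed with compound plus Ro20-1724 medium, held 30 min at room temperature, then given cAMP-d2 and anti-cAMP-cryptate; fluorescence was read after 1 h. Fifteen concentrations, triplicate.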

Assay [12] addresses Thyrotropin receptor (Homo sapiens) (UniProt P16473). Description: qHTS assay to identify small molecule antagonists of the thyroid stimulating hormone receptor (TSHR) signaling pathway (AID 1259385; calls by dose curve; further: nearly all actives have a fitted effect of over 20% in size). The conditions noted are these: TSHR-HEK293 cAMP HTRF, TSH-stimulated antagonist mode; series mostly up to 92.4 µM. The essentials: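 TSHR-HEK293 cells were plated and held 18 h at 37C/5% CO2, then given compound plus Ro20-1724 and stimulated with TSH at 1.5 ng/mL final. After 30 min at room temperature, cAMP was detected with cAMP-d2/anti-cAMP-cryptate (1 h) by fluorescence.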

Assay [13] in a line: qHTS assay to identify small molecule agonists of the estrogen receptor alpha (ER-alpha) signaling pathway in the presence of an antagonist - cell viability counter screen (AID 1259386). Further: nearly all actives have a fitted effect of over 30% in size. The following applies: VM7Luc4E2 viability, CellTiter-Fluor fluorescence, 22 h; series mostly up to 92.4 µM. The essentials: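 Steps: 5-day stripped-FBS culture; seed and incubate 24hr; add ICI-182,780 (10.0nM final); pin 15-point compound titration; incubate 22hr at 37C; add CellTiter-Fluor at 21hr; read fluorescence.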

Assay [14] has as its target Progesterone receptor (Homo sapiens) (UniProt P06401). Description: qHTS assay to identify small molecule agonists of the progesterone receptor (PR) signaling pathway (AID 1346784; calls by dose curve; further: nearly all actives have a fitted effect of over 30% in size). The following applies: PR-UAS-bla HEK293T, beta-lactamase FRET ratio, 16 h; series mostly up to 92.4 µM. The essentials: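 Fluorescence from LiveBLAzer B/G FRET substrate cleavage (2 hr, RT) reported PR activation in PR-UAS-bla HEK 293T cells treated 16 hr at 37C/5% CO2 with compounds; medium contained 2% charcoal-stripped FBS.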

Assay [15] deals with Estrogen receptor (Homo sapiens) (UniProt P03372). Description: qHTS assay to identify small molecule antagonists of the estrogen receptor alpha (ER-alpha) signaling pathway using the BG1 cell line in the presence of 0.1 nM 17-beta-estradiol (AID 1259244). Further: nearly all actives have a fitted effect of over 50% in size. Further: potency means the concentration at half of the fitted maximal effect. The conditions noted are these: VM7Luc4E2 (BG1) ERE-luciferase, antagonist mode, 0.1 nM E2, 22 h; series mostly up to 92.4 µM. A digest of the protocol: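 Seeding of stripped-serum-adapted VM7Luc4E2 cells, 24 h attachment, compound transfer, then 0.1 nM final 17beta-estradiol; after 22 h incubation, ONE-Glo reagent and luminescence reading.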

A short description of assay [16]: qHTS assay to identify small molecule agonists of the androgen receptor (AR) signaling pathway in the presence of an antagonist - cell viability counter screen (AID 1259379).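 Further: MDA-kb2 human breast cancer cells carrying an MMTV luciferase reporter; nearly all actives have a fitted effect of over 25% in size.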 The conditions noted are these: MDA-kb2 viability, CellTiter-Fluor, 16 h; series mostly up to 92.4 µM. The essentials: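 Counter screen for cell viability run in parallel with the AR agonist-mode luciferase assay. MDA-kb2 cells were co-treated with nilutamide (3.0uM final) and compounds, then incubated 16 hr at 37C, and CellTiter-Fluor fluorescence was measured.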

The target in assay [17] is Estrogen receptor (Homo sapiens) (UniProt P03372). Description: qHTS assay to identify small molecule agonists of the estrogen receptor alpha (ER-alpha) signaling pathway in the presence of an antagonist (AID 1259383; calls by dose curve; further: top concentration of the series differs between compounds; nearly all actives have a fitted effect of over 15% in size). The following applies: VM7Luc4E2 cells, ERE-luciferase, +ICI-182,780, 22 h; series mostly up to 92.4 µM. A digest of the protocol:
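ER-alpha agonism measured under antagonist challenge: 10.0nM ICI-182,780 (final) plus compound, 15 concentrations, 22hr, VM7Luc4E2 ERE-luciferase cells. Read by luminescence.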

Assay [18] deals with Estrogen receptor beta (Homo sapiens) (UniProt Q92731). Description: qHTS assay to identify small molecule antagonists of the estrogen receptor beta (ER-beta) signaling pathway (AID 1259378; active means well fitted inhibition curve with a large enough effect in the signal ratio in the repeat runs, not every such curve was filed as active; the % refers to the signal ratio). The following applies: ER-beta-UAS-bla HEK293T, beta-lactamase FRET ratio, 16 h; series mostly up to 92.4 µM. The essentials: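 ER-beta-UAS-bla HEK293T (GripTite) cells in 2% charcoal-stripped FBS medium were preincubated 6 hr at 37C, dosed with compound, then stimulated with 1 nM E2 (final) for 16 hr; beta-lactamase reporter read by B/G FRET fluorescence after 2 hr substrate loading.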
Sequence of Estrogen receptor beta (Homo sapiens) (Q92731 whole entry, looked up): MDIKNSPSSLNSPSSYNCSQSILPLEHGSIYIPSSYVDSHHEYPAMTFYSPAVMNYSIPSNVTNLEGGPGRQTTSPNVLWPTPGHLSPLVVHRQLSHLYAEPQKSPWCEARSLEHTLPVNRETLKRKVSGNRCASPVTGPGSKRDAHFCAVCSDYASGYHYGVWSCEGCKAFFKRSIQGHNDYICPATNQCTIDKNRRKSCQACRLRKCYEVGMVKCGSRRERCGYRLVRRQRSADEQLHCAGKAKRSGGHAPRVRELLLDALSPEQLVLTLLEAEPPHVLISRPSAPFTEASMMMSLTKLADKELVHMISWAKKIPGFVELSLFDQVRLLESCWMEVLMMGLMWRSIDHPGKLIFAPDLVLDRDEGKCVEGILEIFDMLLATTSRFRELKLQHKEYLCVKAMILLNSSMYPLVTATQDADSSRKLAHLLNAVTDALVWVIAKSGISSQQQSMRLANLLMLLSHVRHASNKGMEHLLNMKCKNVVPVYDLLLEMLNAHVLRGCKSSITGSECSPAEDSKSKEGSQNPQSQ

Sequence of Estrogen receptor (Homo sapiens) (P03372 whole entry, looked up): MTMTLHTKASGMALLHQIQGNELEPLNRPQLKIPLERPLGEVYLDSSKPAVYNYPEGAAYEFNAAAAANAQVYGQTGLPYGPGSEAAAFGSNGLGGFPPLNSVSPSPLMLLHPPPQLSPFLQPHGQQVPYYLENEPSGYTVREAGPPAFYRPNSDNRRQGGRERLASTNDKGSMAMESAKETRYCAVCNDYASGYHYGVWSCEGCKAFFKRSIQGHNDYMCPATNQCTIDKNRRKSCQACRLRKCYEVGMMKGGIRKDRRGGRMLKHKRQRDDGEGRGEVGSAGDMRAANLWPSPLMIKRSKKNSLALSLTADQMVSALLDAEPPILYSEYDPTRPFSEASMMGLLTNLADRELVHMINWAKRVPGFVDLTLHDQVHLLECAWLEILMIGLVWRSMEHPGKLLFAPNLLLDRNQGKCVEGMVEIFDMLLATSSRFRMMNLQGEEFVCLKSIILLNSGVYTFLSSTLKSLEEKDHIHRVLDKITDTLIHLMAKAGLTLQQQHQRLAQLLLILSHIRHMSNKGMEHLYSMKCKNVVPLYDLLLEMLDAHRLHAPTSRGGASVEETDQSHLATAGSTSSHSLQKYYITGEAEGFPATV
Sequence of Thyrotropin receptor (Homo sapiens) (P16473 whole entry, looked up): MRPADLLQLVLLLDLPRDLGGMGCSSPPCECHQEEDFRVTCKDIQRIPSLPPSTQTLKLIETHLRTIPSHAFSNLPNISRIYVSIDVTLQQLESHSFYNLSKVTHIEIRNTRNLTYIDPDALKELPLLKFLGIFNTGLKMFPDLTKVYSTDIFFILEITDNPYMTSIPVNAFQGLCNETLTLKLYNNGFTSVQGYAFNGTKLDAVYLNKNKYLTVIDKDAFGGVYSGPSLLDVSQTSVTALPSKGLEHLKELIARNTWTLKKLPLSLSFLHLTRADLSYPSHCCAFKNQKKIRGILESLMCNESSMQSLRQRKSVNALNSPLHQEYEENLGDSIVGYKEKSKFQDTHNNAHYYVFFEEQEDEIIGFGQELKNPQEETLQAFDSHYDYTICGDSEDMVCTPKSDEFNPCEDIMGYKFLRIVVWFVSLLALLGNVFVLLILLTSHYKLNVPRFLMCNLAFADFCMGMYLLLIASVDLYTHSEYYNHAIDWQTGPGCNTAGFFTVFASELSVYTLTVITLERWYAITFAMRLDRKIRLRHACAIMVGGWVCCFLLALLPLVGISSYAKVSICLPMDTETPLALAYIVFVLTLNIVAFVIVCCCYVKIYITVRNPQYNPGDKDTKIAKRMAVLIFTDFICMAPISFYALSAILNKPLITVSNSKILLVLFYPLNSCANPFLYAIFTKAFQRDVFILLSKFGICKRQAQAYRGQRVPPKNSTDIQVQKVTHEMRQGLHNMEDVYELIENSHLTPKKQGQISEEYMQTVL
Sequence of Progesterone receptor (Homo sapiens) (P06401 whole entry, looked up): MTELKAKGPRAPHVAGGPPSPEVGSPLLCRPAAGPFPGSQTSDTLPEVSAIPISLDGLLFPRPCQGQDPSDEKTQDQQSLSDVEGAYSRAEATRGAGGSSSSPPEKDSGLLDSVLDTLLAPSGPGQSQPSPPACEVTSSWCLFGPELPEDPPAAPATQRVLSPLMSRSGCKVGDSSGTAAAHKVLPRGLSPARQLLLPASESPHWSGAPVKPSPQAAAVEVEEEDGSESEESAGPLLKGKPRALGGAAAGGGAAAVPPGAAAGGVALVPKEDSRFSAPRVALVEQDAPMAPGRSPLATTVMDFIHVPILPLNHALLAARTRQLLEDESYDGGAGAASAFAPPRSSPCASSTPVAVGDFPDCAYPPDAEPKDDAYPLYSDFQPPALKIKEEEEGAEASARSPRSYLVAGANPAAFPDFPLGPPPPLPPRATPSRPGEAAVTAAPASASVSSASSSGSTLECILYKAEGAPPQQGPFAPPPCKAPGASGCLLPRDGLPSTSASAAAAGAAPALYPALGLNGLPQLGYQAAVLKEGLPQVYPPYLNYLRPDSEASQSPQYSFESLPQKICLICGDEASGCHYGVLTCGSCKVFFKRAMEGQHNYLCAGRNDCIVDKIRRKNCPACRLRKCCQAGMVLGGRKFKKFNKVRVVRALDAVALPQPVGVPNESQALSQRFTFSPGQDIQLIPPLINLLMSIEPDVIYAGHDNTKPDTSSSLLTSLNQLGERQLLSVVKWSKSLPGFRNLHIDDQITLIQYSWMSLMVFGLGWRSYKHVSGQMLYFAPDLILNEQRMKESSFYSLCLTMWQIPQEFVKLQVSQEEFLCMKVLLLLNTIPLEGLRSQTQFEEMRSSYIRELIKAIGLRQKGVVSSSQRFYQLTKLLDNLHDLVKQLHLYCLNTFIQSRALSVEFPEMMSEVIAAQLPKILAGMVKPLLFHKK

For `Cc1cc(C(C)(C)C)c(O)c(C(C)(C)C)c1`, the Potency entry in assay [1], in [2], in assay [3], in assay [4], in [5] and in [6] was “inactive” throughout. The Potency entry in assay [7], in assay [9], in assay [10], in [11], in [12] and in assay [13] was “inactive” in each case. In assay [14], the Potency result was “inactive”. In addition, in assay [8], the outcome was inactive.

In the case of `O=C(O)c1cccc(C(=O)O)c1`, the Potency entry in assay [15], in assay [2], in assay [3], in assay [4], in assay [5] and in assay [6] was “inactive” in each case. In addition, the Potency entry in assay [7], in [16], in [9], in assay [10], in [17] and in [11] was “inactive” in each case. Moreover, the Potency entry in [12], in [13] and in [14] was “inactive” in each case.

With `c1ccc2c(c1)-c1cccc3c1c-2cc1ccccc13`, the Potency result in [15], in assay [2], in [3], in [4], in assay [5] and in assay [6] was “inactive” in each case. The Potency entry in [16], in assay [9], in [10], in assay [17], in assay [11] and in [12] was “inactive” in each case. In [13], the Potency result was “inactive”. In addition, in assay [7], the Potency result is “inactive and 545 nM (active)”.

For `CCCCOCCOC(=O)c1ccccc1C(=O)OCCOCCCC`, the Potency in assay [15] was 47.5 µM (active) and inactive; in assay [5], 53.3 µM (active) and inactive; in [7] it was 26.7 µM (active). For the same compound, the Potency entry in assay [3], in assay [6], in assay [18], in assay [16], in assay [9] and in assay [10] was “inactive” throughout. For the same compound, the Potency result in assay [17], in assay [11], in assay [13] and in assay [14] was “inactive” in each case. In addition, the outcome in [8] was inactive.

For `CC(=O)OCCOCCOCCOC(C)=O`, the Potency result in [15], in [2], in [3], in assay [5], in assay [6] and in assay [7] was “inactive” each time. Also, the Potency result in [18], in assay [16], in assay [9], in assay [10], in assay [17] and in assay [12] was “inactive” in each case. In addition, the Potency entry in assay [13] and in assay [14] was “inactive” throughout. Moreover, in assay [8], the result was inactive.
